Screens deposited in PubChem by several laboratories.
SARS 3CLpro inh: SARS-CoV 3CLpro protease inhibitors, primary screen, biochemical, quenched FRET; Replicase polyprotein 1ab (Severe acute respiratory syndrome coronavirus), P0C6X7; recombinant SARS-CoV 3CLpro, quenched FRET peptide cleavage; inhibition, % at 6 µM; 290,000 compounds, 0.14% hits; AID 1706, 2009; in the data active means inhibition above about 12%
FBA Mtb inh: Mtb FBA enzyme inhibitors, primary screen, biochemical, fluorescence, strain H37Rv | Fructose-bisphosphate aldolase (Mycobacterium tuberculosis (strain ATCC 25618 / H37Rv)), … | purified M. tuberculosis FBA, fluorescence read-out | inhibition, % at 1 µM | 360,000 compounds, 2.3% hits | AID 588726, 2011; in the data active means inhibition above about 27%;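 further: 0% = vehicle and 100% = reference inhibitor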
Target sequence (P9WQA3 whole entry, looked up): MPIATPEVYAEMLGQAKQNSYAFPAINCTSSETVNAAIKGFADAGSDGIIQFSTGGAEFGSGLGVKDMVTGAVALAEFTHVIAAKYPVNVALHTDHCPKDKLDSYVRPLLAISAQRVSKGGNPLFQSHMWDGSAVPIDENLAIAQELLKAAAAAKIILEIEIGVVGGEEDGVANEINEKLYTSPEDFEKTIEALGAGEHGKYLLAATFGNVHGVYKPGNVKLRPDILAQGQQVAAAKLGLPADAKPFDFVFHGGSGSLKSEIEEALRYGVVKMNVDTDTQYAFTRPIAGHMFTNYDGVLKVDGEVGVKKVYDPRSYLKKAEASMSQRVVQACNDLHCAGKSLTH
GDH-TPI counter: GDH-TPI coupling enzyme inhibitors, primary screen, artefact control for M. tuberculosis FBA inhibitor project, biochemical, absorbance, full deck | GDH-TPI coupled enzyme counterscreen, NADH absorbance | inhibition, % at 4.8 µM | 360,000 compounds, 1.2% hits | AID 588335, 2011; in the data active means inhibition above about 30%;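 further: 0% = DMSO wells and 100% = wells lacking the enzyme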
PrPC surface inh: inhibitors of human cell surface prion protein PrPC, primary screen, cell-based, TR-FRET | TR-FRET read-out | inhibition, % at 13.8 µM | 370,000 compounds, 0.43% hits; in the data active means inhibition above about 24%; further: 0% = median of the test wells and 100% = reference compound wells
BH1578 lux ind: inducers of Vibrio cholerae quorum light production without autoinducers, primary screen, BH1578 luxS cqsA deficient, single point. 350,000 compounds, 0.16% hits. activation, % at 18.7 µM. V. cholerae BH1578 lux reporter, luminescence, 6 h; in the data active means activation mostly above about 9.7%, no sharp cut-off
An asterisk follows results filed as active; i = inactive; x = no result shown; + = active, no number. A selection: hits, their analogues and other compounds. The true share with any hit is near 3.9%.

SMILES	SARS 3CLpro inh	FBA Mtb inh	GDH-TPI counter	PrPC surface inh	BH1578 lux ind
c1ccc(-c2ccc(-c3ccccn3)s2)nc1	-2	+	29	-25	i
Cc1ccc(-n2nc3c(c2NC(=O)c2ccco2)CS(=O)C3)cc1 (stereo not drawn)	3	3	1	1	1
Cn1c(/C=C/c2ccc(Cl)cc2)nc2ccccc2c1=O	6	0	37*	-2	i
Cc1c(CC(=O)O)c(=O)oc2c(C)c(OCc3nn[nH]n3)ccc12	-3	147*	30	-1	0
COc1cc(/C=N/NC(=O)c2cccc(C(=O)N/N=C/c3ccc(O)c(OC)c3)n2)ccc1O	-3	2	44*	-1	-8
COc1ccc2c(=O)c3ccccc3oc2c1	-4	6	12	5	0
CCNc1ccc2c(Cl)cc(=O)oc2c1	-7	19	5	-11	2
Cc1ccc(Cn2ccc(-c3cnc(-c4ccccc4)s3)n2)cc1	5	52*	26	-3	-3
COCCN1C(=O)C(=O)/C(=C(/O)c2ccc(S(=O)(=O)N3CCOCC3)cc2)C1c1cccc([N+](=O)[O-])c1 (stereo not drawn)	2	-1	14	x	0
CN(C)Cc1ccccc1-c1cccc2nccn12	x	142*	9	4	0
CC(Oc1ccc2cc(-c3ccccc3)c(=O)oc2c1)C(=O)NCC1CCC(C(=O)O)CC1 (stereo not drawn)	-5	+	36*	-9	-1
C=CCn1c(O)c(C=Nc2ccc(OC)cc2C)c(=O)[nH]c1=O	5	0	43*	3	i
COc1ccc(CC(NC(C)=O)C(=O)NC2CCN(S(=O)(=O)c3ccccc3)CC2)cc1OC (stereo not drawn)	3	0	4	-6	-10
CN(C)c1ccc(NC(=O)CCN2C(=O)c3cccc([N+](=O)[O-])c3C2=O)cc1	2	0	14	3	-1
O=C(N/N=C/c1ccc([N+](=O)[O-])cc1)c1cc(C2CC2)[nH]n1	-3	-1	35*	-52	1
CCN1CCN(c2oc(-c3ccco3)nc2C#N)CC1	-8	18	10	-12	i
Cn1c(-c2ccsc2)c(-c2cccs2)c2cc(-c3ccc4[nH]ccc4c3)ccc21	x	6	29	3	1
BrC(/C=N/Nc1nc(N2CCOCC2)nc(N2CCOCC2)n1)=C/c1ccccc1	4	2	41*	-17	i
CC(=O)c1cc(-c2ccccc2)n(CC(=O)NCc2ccccc2Cl)c1C	x	x	x	3	x
Cc1c(C)c2c(OCC(=O)Nc3ccc(CCO)cc3)cc3c(c2oc1=O)CCC(C)(C)O3	-3	+	24	5	-1
COc1ccc(/C=N/NC(=S)NC2CCS(=O)(=O)C2)cc1OC (stereo not drawn)	9	-3	41*	-10	i
O=c1[nH]c(=S)n(C2CCCCC2)c(O)c1C=NCCN1CCOCC1	3	-7	45*	1	i
CCN(CC)c1ccc(/C=N\NC(N)=O)cc1	-6	26	48*	1	-1
CC(=O)Nc1ccc(NC(=O)C(C)OC(=O)c2ccc3ccccc3n2)cc1 (stereo not drawn)	x	1	5	5	-2
COCCOC(=O)c1c(N)n(Cc2ccco2)c2nc3ccccc3nc12	-5	150*	30	-8	-1
SMILES	SARS 3CLpro inh	FBA Mtb inh	GDH-TPI counter	PrPC surface inh	BH1578 lux ind
CCN(C(=O)CCN1C(=O)S/C(=C\c2ccccc2)C1=O)C1CCS(=O)(=O)C1 (stereo not drawn)	0	-2	43*	1	1
CCS(=O)(=O)Nc1cccc(-c2nc3cccnc3s2)c1	2	3	5	-12	-1
O=C(O)CC1S/C(=N/N=C/c2ccc(-c3ccc(Cl)cc3[N+](=O)[O-])o2)NC1=O (stereo not drawn)	5	-3	33*	-12	0
COc1cc(/C=N/Nc2nc(C)cc(C)n2)ccc1O	x	-2	36*	-2	i
CC1CCCC(NC(=O)COC(=O)c2cc3ccccc3oc2=O)C1C (stereo not drawn)	x	4	2	3	i
CC(=O)C1=C(O)C(=O)N(c2ccc(O)cc2)C1c1cccc([N+](=O)[O-])c1 (stereo not drawn)	4	2	32*	-1	i
Cc1ncn(-c2ccccc2)c1-c1ccccc1	x	2	1	5	i
Cc1c(C)c2c(OCC(=O)NCC(=O)NCC(=O)O)cc3c(c2oc1=O)CCC(C)(C)O3	-1	+	12	-8	-1
COc1ccc(CNC(=O)c2cc3c(=O)n4ccccc4nc3n(Cc3ccco3)c2=N)cc1	-1	x	x	x	x
CCOCCCn1c(=NC(=O)c2cccs2)c(C#N)cc2c(=O)n3cccc(C)c3nc21	-2	+	13	-3	-1
Cc1cc(F)ccc1S(=O)(=O)N(CC(=O)N1CCOCC1)CC(=O)N1CCOCC1	x	2	13	1	i
CC(CC(=O)c1ccccc1)=NCC(O)CN=C(C)CC(=O)c1ccccc1 (stereo not drawn)	x	0	55*	2	1
c1ccc(CN2CCN(c3ncnc4c3[nH]c3ccccc34)CC2)cc1	2	1	12	56*	0
Cn1c(=O)c2c(SCc3ccccc3)nc(-c3ccco3)nc2n(C)c1=O	9	x	x	x	x
CC(C)C(=O)Nc1ccc(Nc2ccccc2)cc1	2	0	10	1	0
CC(C)[C@@H]1Cc2[nH]c(=S)[nH]c(=O)c2[C@H](C)O1	x	x	x	2	x
CC1CCc2sc(-c3n[nH]c(=S)o3)cc2C1 (stereo not drawn)	4	+	15	-1	0
COc1ccc(CNC(=O)C(c2ccco2)N(C(=O)c2ccccn2)c2ccccc2)cc1 (stereo not drawn)	3	-3	-5	-3	0
CN1CCN(c2nc(Nc3ccccc3)nc(N)c2[N+](=O)[O-])CC1	-1	-2	24	-3	-1
O=C1O[C@@H](c2ccccc2)C[C@@H](O)C(=O)CCc2ccccc21	x	x	x	-4	x
Oc1c(Br)cc(/C=N/n2c(-c3ccccc3)n[nH]c2=S)c(O)c1Br	2	4	36*	x	i
COc1ccc(S(=O)(=O)N2CCC(C(=O)NCC(=O)Nc3c(C)cccc3C)CC2)cc1OC	x	4	1	1	i
C=CCN(CC#CC(=C)C)CC1CC1	x	x	x	-1	x
CC1(C(=O)NS(=O)(=O)Cc2ccccc2C(F)(F)F)CCN1C(=O)Cc1ccccc1 (stereo not drawn)	x	0	-1	-1	i
CN1C(=O)C2C(c3ccc(N(C)C)cc3)=NN(Cc3ccccc3)C2C1=O (stereo not drawn)	0	2	44*	-3	-2
